About 79,000 compounds went through this panel and 15% of them were active in at least one assay; those are over-represented in the sample as a whole. Unmarked numbers belong to inactive results. Active and inactive are the calls of the source. Rule as the data show it: active = growth inhibition above about 70%; inactive = the rest.
Experiments:
[1] = NCI Yeast Anticancer Drug Screen. Data for the rad50 strain (AID 155);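 also: 0% = growth of vehicle-only cultures of the same strain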; settings: S. cerevisiae rad50 strain growth inhibition, hits give high values
Outline: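 Compounds were tested on a yeast strain with an engineered DNA damage repair alteration; the reported value is growth inhibition normalised to vehicle treatment.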

[2] = NCI Yeast Anticancer Drug Screen. Data for the mec2-1 strain (AID 157); settings: S. cerevisiae mec2-1 strain, hits give high values
Outline: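 Vehicle-treated cultures served as reference for growth inhibition of compound-exposed mec2-1 yeast.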

[3] = NCI Yeast Anticancer Drug Screen. Data for the sgs1 mgt1 strain (AID 161);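 also: 0% = growth of cultures given vehicle only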; settings: S. cerevisiae sgs1 mgt1 strain, hits give high values
Outline: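 Genetically altered yeast, compound exposure, growth inhibition relative to vehicle.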

[4] = NCI Yeast Anticancer Drug Screen. Data for the cln2 rad14 strain (AID 165);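 also: 0% = growth equal to vehicle treated cultures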; settings: S. cerevisiae cln2 rad14 strain, hits give high values
Outline: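 Each compound was tested on cln2 rad14 yeast. Inhibition of growth was calculated against vehicle-exposed controls.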

[5] = NCI Yeast Anticancer Drug Screen. Data for the bub3 strain (AID 167); settings: S. cerevisiae bub3 mutant strain, hits give high values
Outline: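 Growth of a checkpoint-deficient yeast mutant is measured after compound exposure. Values represent inhibition relative to vehicle.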

[6] = NCI Yeast Anticancer Drug Screen. Data for the mlh1 rad18 strain (AID 175); settings: S. cerevisiae mlh1 rad18 strain growth inhibition, hits give high values
Outline: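 Vehicle-treated cultures served as the reference for growth inhibition in a yeast strain carrying DNA damage repair alterations exposed to each compound.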

[7] = at 5.0 µM (retest, dose inferred, filed as 0.5)
[8] = at 50.0 µM (retest, dose inferred, filed as 5.0)

Row | Structure (SMILES) | growth inhibition [1, 7] [%] | growth inhibition [1, 8] | growth inhibition ([1]; at 50.0 µM) | growth inhibition [2, 7] [%] | growth inhibition [2, 8] | growth inhibition ([2]; at 50.0 µM) | growth inhibition [3, 7] [%] | growth inhibition [3, 8] | growth inhibition ([3]; at 50.0 µM) | growth inhibition [4, 7] [%] | growth inhibition [4, 8] | growth inhibition ([4]; at 50.0 µM) | growth inhibition [5, 7] [%] | growth inhibition [5, 8] | growth inhibition ([5]; at 50.0 µM) | growth inhibition [6, 7] [%] | growth inhibition [6, 8] | growth inhibition ([6]; at 50.0 µM)
1 | C=CCOc1ccc(-c2ccccc2)cc1C(=O)NC | -9 | -5% | 1.25% | 2 | -6% | 6.3% | -2 | 20% | 5.1% | -42 | -5% | 8.95% | -3 | 8% | 42.9% | -3 | 20% | 22.1%
2 | Brc1ccc(C2c3ccccc3-c3ccccc32)cc1 | 21 | 97% (active) | 94.5% (active) | 16 | 97% (active) | 94.7% (active) | 15 | 95% (active) | 96.6% (active) | 0 | 97% (active) | 94% (active) | 2 | 98% (active) | 95.8% (active) | -4 | 97% (active) | 94.8% (active)
3 | CC(Nc1ccc(S(=O)(=O)Nc2ncccn2)cc1)c1ccc2cccnc2c1O (configuration not stated) | 38 | 99% (active) | 99.5% (active) | 2 | 99% (active) | 99.5% (active) | 11 | 99% (active) | 98.5% (active) | 19 | 99% (active) | 96.7% (active) | 11 | 99% (active) | 99.3% (active) | 14 | 98% (active) | 99.2% (active)
4 | N#CC12CCCC(=O)N1c1ccccc1S2 (configuration not stated) | 10 | 5% | 12.9% | -7 | 10% | 7.85% | 1 | 1% | -2.3% | -12 | -3% | 43.5% | 3 | 1% | -6.8% | 14 | -2% | -10.2%
5 | CC(=Nc1ccc(S(=O)(=O)c2ccc(N=C(C)N3CCCCC3)cc2)cc1)N1CCCCC1 | 0 | 2% | -0.05% | -1 | -1% | 4% | -2 | 1% | -6.45% | -5 | -2% | -10.5% | -1 | -1% | -2.55% | -2 | -5% | -2.15%
6 | C#CC(CC(C)CC(C)(C)C)NC (configuration not stated) | 2 | 91% (active) | 97.2% (active) | 2 | 58% | 85.5% (active) | 0 | 97% (active) | 96.8% (active) | 7 | 53% | 76% (active) | 2 | 86% (active) | 92.3% (active) | 1 | 73% (active) | 96% (active)
7 | CCCCN(CCCC)CC(=O)c1ccc2cc(Cl)c3ccccc3c2c1 | 20 | 91% (active) | 95.3% (active) | 23 | 93% (active) | 95.5% (active) | 56 | 90% (active) | 95.8% (active) | 7 | 90% (active) | 92.7% (active) | 18 | 91% (active) | 95.3% (active) | 31 | 84% (active) | 94.7% (active)
8 | CC(C)(C)N1C(=O)C(Cl)(C#N)C1c1ccccc1 (configuration not stated) | 7 | 25% | 43.5% | -4 | 8% | 26.6% | -3 | 27% | 73.5% (active) | 9 | 11% | 19.9% | -1 | 0% | -6.3% | -11 | 26% | 72.5% (active)
9 | CC1=NOC(=O)/C1=C/c1ccc(Cl)c(Cl)c1 | -2 | 70% (active) | 31.9% | 10 | 20% | 36.7% | -11 | 31% | 52.5% | 8 | 61% | 2.1% | -3 | 71% (active) | 33.9% | -10 | 45% | 43.1%
